Rows were chosen to be rich in hits. Some 5.4% of all compounds tested hit in one or more screens of this group.
ALOX15B inhib – inhibitors of human 15-lipoxygenase 2 (ALOX15B); purified 15hLO-2, xylenol orange hydroperoxide absorbance; Potency, µM (series often up to 57.1 µM), actives largely listed as inhibitors; 110,000 compounds, 0.56% hits; AID 881; further: nearly all actives have a fitted effect of over 60% in size
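Read-out: hydroperoxide product oxidises ferrous iron, measured as xylenol orange complex via the 573-to-405 nm absorbance ratio after 30 min. Reaction: 50 nM enzyme, 15 min compound preincubation, 45 uM arachidonic acid, 90 min RT, Hepes pH 7.5 with Triton X-100.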
HPGD block – HPGD (human) dehydrogenase inhibition; P15428; purified HPGD, NADH fluorescence kinetic, PGE2 substrate; Potency, µM, hits mostly inhibitors; 150,000 compounds, 4.3% hits; AID 894; active means well fitted inhibition curve with a large enough effect, not every such curve was filed as active; inconclusive means small, poorly fitted or top-dose-only effect, or another doubt; inactive means no such curve, though single readings can be large or run the other way
Target sequence (P15428 whole entry, looked up): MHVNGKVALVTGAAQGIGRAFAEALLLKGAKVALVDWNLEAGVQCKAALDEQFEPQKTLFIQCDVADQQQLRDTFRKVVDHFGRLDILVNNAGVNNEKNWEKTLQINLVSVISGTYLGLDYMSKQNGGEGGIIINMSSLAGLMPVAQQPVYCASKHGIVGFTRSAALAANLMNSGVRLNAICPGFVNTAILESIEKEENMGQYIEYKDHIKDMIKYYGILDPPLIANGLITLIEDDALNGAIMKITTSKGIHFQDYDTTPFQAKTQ
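20 nM HPGD preincubated 15 min at room temperature with compound in 50 mM Tris-HCl pH 8, 0.01% Tween 20. Started with 1 mM NAD+ and 30 uM prostaglandin E2; NADH fluorescence (360/450 nm) read 5 times over 30-s intervals, last minus first.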
ALOX12 inhib – blocks human 12-lipoxygenase activity | 150,000 compounds, 0.12% hits | Potency, µM (doses to about 57.1 µM), hits mostly inhibitors | purified 12-hLO, xylenol orange hydroperoxide absorbance | AID 1452; further: nearly all actives have a fitted effect of over 55% in size
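Xylenol orange chromogenic assay: hydroperoxide from 12hLO oxidises Fe(II), giving red-shifted Fe(III)-XO absorbance. Conditions: 150 nM enzyme, 40 uM arachidonic acid, 25 mM Hepes pH 7.0, 0.01% Triton X-100, 30 min, room temperature.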
PNC assembly inh – inhibitors of perinucleolar compartment assembly; PC3M PTB-GFP, PNC prevalence imaging, 16 h; active compounds read low; activity change (PNC), negative = inhibition, % at 10 µM; 140,000 compounds, 3.1% hits; AID 2417;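 active means readout at or below -70, meaning at least 70% loss of cells showing the perinucleolar compartment, a nuclear body marking cancer cells; inconclusive means readout between -30 and a set limit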
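PC3M cells stably expressing PTB-GFP, 750–1000 cells/well, treated 16 h at 37 °C with compound (23 nl of library stock), in duplicate. After paraformaldehyde fixation and Hoechst stain, imaged at 20x; PNC prevalence scored by image analysis.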
IMPase Li inh – cell-permeable IMPase inhibitors with lithium potentiation. CHO-M1 cells, IP1 TR-FRET (IP-One), carbachol + lithium. Potency, µM (series often up to 59.4 µM), hits mostly inhibitors. 210,000 compounds, 0.35% hits;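 further: IP1 builds up when IMPase is blocked and the TR-FRET signal falls; nearly all actives have a fitted effect of over 50% in size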
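Test compounds were applied to CHO-M1 cells previously cultured for 16–30 h at 2000 per well. A small lithium amount accompanied them; after 30 min at 37C, IP1 was quantified by TR-FRET.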
IMPase inh – IMPase inhibition in cells | CHO-M1 cells, IP1 accumulation, HTRF TR-FRET ratio | 120,000 tested, under 10 active | P97697 | inhibition (IP1 accumulation), % at 46.1 µM; active means well fitted curve in the direction sought with a large enough effect in the signal ratio, not every such curve was filed as active; inconclusive means small, poorly fitted or top-dose-only effect, or a change in a side signal; inactive means no such curve, though single readings can be large or run the other way; the % refers to the signal ratio;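 further: cells stimulated with carbachol in lithium chloride buffer; higher means more IMPase inhibition seen as more IP1 and lower FRET ratio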
Target sequence (P97697 whole entry, looked up): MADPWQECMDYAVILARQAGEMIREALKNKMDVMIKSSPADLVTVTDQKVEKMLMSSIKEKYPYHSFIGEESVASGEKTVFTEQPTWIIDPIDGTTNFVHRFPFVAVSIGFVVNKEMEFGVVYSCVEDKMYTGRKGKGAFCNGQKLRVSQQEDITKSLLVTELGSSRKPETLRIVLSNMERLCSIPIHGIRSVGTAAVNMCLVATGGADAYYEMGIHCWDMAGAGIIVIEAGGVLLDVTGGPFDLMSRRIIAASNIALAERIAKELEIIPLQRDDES
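Seeded CHO-M1 cells were dosed with compound at up to 46 uM, stimulated with carbachol for 30 min, then lysed in IP-One detection reagents. Higher IP1 lowers the TR-FRET signal.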
Numbers stand for hits; . = inactive; ? = inconclusive; / = no result shown; [ ] = remark or other dose. Unless noted, the call rests on the fitted dose curve; in most records, active means well fitted curve in the direction sought with a large enough effect; inconclusive means small, poorly fitted or top-dose-only effect, or another doubt; inactive means no such curve, though single readings can be large; an effect the other way counts as inactive or inconclusive.

SMILES	ALOX15B inhib	HPGD block	ALOX12 inhib	PNC assembly inh	IMPase Li inh	IMPase inh
OCCNc1ncnc2nc[nH]c12	.[11.4 µM]	.	.[11.4 µM]	/	.	/
O=[N+]([O-])c1ccc2c(c1Nc1ccccc1)=NC1(CCCCC1)N=2	.	.	.	-108.8	.	.
Cc1cc(C)n(-c2nc(C)nc3c2cnn3-c2ccccc2)n1	.	?	.	-96	?	.
COc1cc2c(cc1OC)C1=C(C#N)COCN1CC2	.	?	.	.	.	.
CCNc1ncc2nc(-c3ccccc3)c(=O)n(Cc3cccs3)c2n1	.	/	/	/	.	/
Cc1cc2n(n1)SC(Nc1cccc3ccccc13)N2 (stereo not given)	/	.	?	.	.	.
COc1ccc(CNc2ccnc(-c3ccccc3CN(C)C)n2)c(OC)c1	.	/	/	/	.	/
COC(=O)CCCC1=CC2=CC(=O)C(C)(OC(=O)c3cccs3)C(=O)C2=CN1C(CO)CO (stereo not given)	/	.	.[11.4 µM]	/	.	/
[Cu].[NH-][C@H](CC(=O)O)C(=O)O.[NH-][C@H](CC(=O)O)C(=O)O	.[11.4 µM]	.	.[11.4 µM]	/	.	/
Cc1csc2ncc(C(=O)NCc3ccco3)c(=O)n12	/	?	.	-100	.	.
CC1=NN(c2ccccc2)C(=O)/C1=C/c1cccs1	/	32µM	.	?	.	/
O=[N+]([O-])c1c(C(Cl)Cl)nn(-c2ccc(Cl)cc2)c1N1CCCCC1	/	.	.	-113	.	/
C=CCn1c(SCn2nnc3ccccc3c2=O)nnc1-c1ccc(Br)cc1	.	.	.	-84	.	.
Cc1cc(N2CCOCC2)nc2ccc(Cc3ccc4nc(N5CCOCC5)cc(C)c4c3)cc12	.[11.4 µM]	?	.[11.4 µM]	/	.	/
CCCCCCCCCCCCCCCC(=O)N[C@H](CN1CCOCC1)[C@H](O)c1ccccc1	/	.	.	/	.	/
OC[C@H]1O[C@@H](n2cnc3c(N[C@H]4C[C@H]5CC[C@@H]4C5)ncnc32)[C@H](O)[C@@H]1O	/	/	/	/	.	/
Cc1nc2ccccc2n1S(=O)(=O)c1ccc(Br)cc1	/	.	.	-109.0	.	/
O=C(COc1ccccc1Cl)N(Cc1ccco1)C1CCS(=O)(=O)C1 (stereo not given)	.	/	.	-111	/	.
CN1[C@@H]2CC[C@@H]1CC(OC(=O)[C@H](CO)c1ccccc1)C2 (stereo not given in full)	.[0.0915 µM]	.	.[0.00818 µM]	/	/	/
Cn1c(N2CCCCC2)nc2c1c(=O)[nH]c(=O)n2C	.	.	.	-106	.	.
Cn1c(=O)c2c(ncn2CCO)n(C)c1=O	.	.	.	/	.	.
CCCCNc1nc(C)nc2c1nc(-c1ccccc1)n2CC(C)(C)CN(C)C	.	?	.	/	.	/
N#CCCSc1ccccc1NC(=O)c1ccc(S(=O)(=O)N2CCCC2)cc1	.	11µM	.	?	.	.
Cc1c(Cl)cccc1NC(=O)C[C@H]1Sc2ccccc2NC1=O	.[11.4 µM]	.	.[11.4 µM]	/	.	/
COc1ccc(-n2nnnc2-c2cccc(OC)c2)cc1	.	.	.	-83	.	.
SMILES	ALOX15B inhib	HPGD block	ALOX12 inhib	PNC assembly inh	IMPase Li inh	IMPase inh
O=[N+]([O-])c1ccccc1N=Nc1c(O)[nH]c2ccc(S(=O)(=O)O)cc12	.[11.4 µM]	4µM	.[11.4 µM]	/	.	/
Cc1ccc2oc3c(c(=O)c2c1)C(c1ccc(F)cc1)N(Cc1ccc2c(c1)OCO2)C3=O (stereo not given)	/	/	/	/	/	.
CCN(CC)c1ccc(-c2nn3c(-c4n[nH]c5c4CCC5)nnc3s2)cc1	.	?	.	-99	.	.
CCn1c(-c2csc3c2CCCC3)n[nH]c1=S	/	25µM	.	.	.	/
Cc1ccccc1-c1nnc(CN2CCN(c3ccccn3)CC2)o1	/	/	/	/	/	.
C=CCn1c(NC(=O)CC)c(C(=O)OCC)sc1=S	.	20µM	.	.	.	.
O=C(COCCOCC(=O)N(c1ccccn1)C1CCCCC1)N(c1ccccn1)C1CCCCC1	/	.	.	-100	.	.
CCC(C)NC(=O)c1ccccc1NC(=O)CN1C(=O)c2cccc3cccc1c23 (stereo not given)	/	/	/	/	/	.
CN1C(=O)/C(=C/c2ccc(-c3ccccc3[N+](=O)[O-])o2)SC1=Nc1ccc(Cl)c(C(=O)O)c1	/	14µM	.	?	.	.
Nc1nc(NC(=O)c2ccco2)nn1-c1ccccc1	.	.	.	-89.6	.	.
Cc1nc(-c2cccc(S(=O)(=O)N3CC(C)OC(C)C3)c2)cs1 (stereo not given)	.	.	.	.	.	.
CCC(=O)Nc1cccc(Br)c1	.	.	.	-115.7	.	.
C1=C(c2ccccc2)CCN(c2nc3ccccc3n3cnnc23)C1	.	14µM	.	.	.	.
O=C(C[C@@H](C(=O)O)N1CCOCC1)c1ccccc1	.[11.4 µM]	.	.[11.4 µM]	/	.	/
COc1ccc(-c2cc(C(F)(F)F)nc(SCC(=O)NCC(C)C)n2)cc1OC	/	/	/	/	/	.
O=C1C(Cl)=C(N2CCCCC2)C(=O)N1Cc1ccccc1	/	.	.	-104	.	/
CC1CCc2c(sc(NC(=O)c3ccccc3C(=O)O)c2C#N)C1 (stereo not given)	/	/	/	/	.	/
Fc1ccccc1-n1[nH]nnc1=S	.	25µM	.	.	.	.
CN(CC(=O)Nc1ccc(F)c(F)c1F)c1cnccn1	.	.	.	-100	.	.
CC(=O)c1ccc(NC(=O)c2ccc3nc(-c4ccco4)c(-c4ccco4)nc3c2)cc1	?	?	.	.	.	.
COc1ccc(CCNC(=O)C2CCN(S(=O)(=O)c3ccc(Cl)cc3)CC2)cc1OC	/	.	.	-100.0	.	.
Cc1ccc(-n2c(N)c(C(=O)NCc3cccnc3)sc2=S)cc1	.	25.1µM	.	.	.	.
COc1cc(OC)cc(-n2nnnc2SCC(=O)Nc2ccc(C(C)=O)cc2)c1	.	.	.	.	3.5µM	.
